A short description of experiment [1]: qHTS RealTime-Glo MT Cell Viability Assay in HepG2 cells - 8 hour (AID 1224873). Further: nearly all actives have a fitted effect of over 55% in size. Further: potency means the concentration at half of the fitted maximal effect. In outline: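 Real-time viability: cells seeded at 600 per well together with NanoLuc and cell-permeant prosubstrate, compounds added after 5 h incubation. Luminescence tracked at 0, 8, 16, 24, 32 and 40 h of exposure.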
For orientation: qHTS replaces the single test concentration by a dilution series.

Experiment [2] is described as follows: qHTS RealTime-Glo MT Cell Viability Assay in HEK293 cells - 40 hour (AID 1224874). Further: nearly all actives have a fitted effect of over 50% in size. Further: potency means the concentration at half of the fitted maximal effect. The note with it: RealTime-Glo luminescence; max response: stronger effect = lower value. The procedure, abridged:
(§1)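 600 HEK293 cells per well, dispensed already mixed with RealTime-Glo MT reagents. Compound dosing came 5 h later. The same wells were read for luminescence at 0, 8, 16, 24, 32 and 40 h of exposure at 37 C.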

Experiment [3] can be described thus: A CellTox Green Cytotoxicity Assay to monitor cytotoxicity in HEK293 cells - 24 hour (AID 1224875). Further: nearly all actives have a fitted effect of over 45% in size. Further: potency means the concentration at half of the fitted maximal effect. The procedure, abridged:
(§2)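 Dead-cell fluorescence measured kinetically: asymmetric cyanine dye, HEK293, 600 cells/well, 5 h settle, 23 nL cpd/DMSO, 37 C, reads 0–40 h every 8 h.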

Experiment [4] in a line: A CellTox Green Cytotoxicity Assay to monitor cytotoxicity in HepG2 cells - 16 hour (AID 1224876). Further: nearly all actives have a fitted effect of over 45% in size. Further: potency means the concentration at half of the fitted maximal effect. The procedure, abridged: (§3)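 First, HepG2 cells (600/well) mixed with reagent were plated; second, after 5 h at 37 C they received compounds via pintool; third, fluorescence was measured at 0 h through 40 h at 8 h intervals.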
Experiment [5] in a line: qHTS RealTime-Glo MT Cell Viability Assay in HepG2 cells - 32 hour (AID 1224877). Further: nearly all actives have a fitted effect of over 55% in size. Further: potency means the concentration at half of the fitted maximal effect. The procedure, abridged: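 HepG2 suspension premixed with RealTime-Glo reagents is plated at 600 cells per well and left 5 h at 37 C/5% CO2. Compounds in DMSO then go in, and bioluminescence reflecting viable cell number is recorded over 40 h.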
Experiment [6] is described as follows: A CellTox Green Cytotoxicity Assay to monitor cytotoxicity in HepG2 cells - 24 hour (AID 1224878). Further: nearly all actives have a fitted effect of over 45% in size. Further: potency means the concentration at half of the fitted maximal effect. The procedure, abridged:
as §3

Experiment [7] is described as follows: A CellTox Green Cytotoxicity Assay to monitor cytotoxicity in HepG2 cells - 40 hour (AID 1224879). Further: nearly all actives have a fitted effect of over 40% in size. Further: potency means the concentration at half of the fitted maximal effect. The procedure, abridged:
as §3

Experiment [8] in a line: qHTS RealTime-Glo MT Cell Viability Assay in HEK293 cells - 0 hour (AID 1224880). Further: top concentration of the series differs between compounds; nearly all actives have a fitted effect of over 45% in size. In outline:
as §1

Experiment [9] is described as follows: A CellTox Green Cytotoxicity Assay to monitor cytotoxicity in HEK293 cells - 32 hour (AID 1224881). Further: nearly all actives have a fitted effect of over 40% in size. Further: potency means the concentration at half of the fitted maximal effect. The procedure, abridged: as §2
Experiment [10] is described as follows: qHTS RealTime-Glo MT Cell Viability Assay in HEK293 cells - 16 hour (AID 1224872). Further: nearly all actives have a fitted effect of over 50% in size. Further: potency means the concentration at half of the fitted maximal effect. The procedure, abridged: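 Reads taken at 0, 8, 16, 24, 32 and 40 h from the same wells. HEK293 cells (600/well) carried RealTime-Glo reagents from seeding, with compound added after a 5 h settle at 37 C.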

Each structure is given as a SMILES string. Where “and” joins values, the source holds several entries; their conditions need not be identical. Identical values can stand only once. Inconclusive results are not listed. The source holds several records for some structures; these can differ, active in one and inactive in another. Calls of active or inactive are those of the source. The call rests on the fitted dose curve; in most records, active means well fitted curve in the direction sought with a large enough effect in the repeat runs; inconclusive means weak or mixed curves; inactive means no such curve, though single readings can be large; an effect the other way counts as inactive or inconclusive.
On the % scale 0 is the no-effect control and ±100 the full control effect.

For `CCCCC/C=C/CC1CC(=O)OC1=O` (stereo not given), the Potency result in experiment [1], in experiment [3], in experiment [4], in [5], in experiment [6] and in experiment [7] was “inactive” in each case. Besides, the Potency result in [8] and in experiment [9] was “inactive” throughout. Besides, the max response in [2] is 1.06% (inactive).

With `COC(=O)/C=C/c1ccccc1`, the Potency result in experiment [10], in experiment [1], in [4], in experiment [5], in [6] and in experiment [7] was “inactive” throughout. Moreover, the Potency result in experiment [8] was “inactive”. The max response in [2] was -2.16% (inactive). Besides, the Potency result in [9] is “inactive and 21.9 µM (active)”.

Turning to `Nc1cc(S(=O)(=O)O)cc2cc(S(=O)(=O)O)cc(O)c12`, the Potency entry in [1], in experiment [3], in experiment [4], in [5], in experiment [6] and in experiment [7] was “inactive” throughout. Besides, the Potency entry in [8] and in [9] was “inactive” in each case. In addition, the max response in [2] is -12.9% (inactive).

Take `CC[C@H]1CN2CCc3cc(OC)c(OC)cc3[C@@H]2C[C@@H]1C[C@H]1NCCc2cc(OC)c(OC)cc21`: the Potency in experiment [10] is 24.6 nM (active) and 75.6 nM (active); in [2], 13.9 nM (active) and 42.5 nM (active); in [6], 49.2 µM (active) and 26.8 µM (active); in experiment [7], 49.2 µM (active) and 16.9 µM (active). The Potency entry in [1], in [3], in [4] and in experiment [8] was “inactive” throughout.

On to `O=C(O)c1cc(Cl)cc(Cl)c1`, for which the Potency entry in experiment [1], in experiment [3], in experiment [4], in experiment [5], in experiment [6] and in experiment [7] was “inactive” each time. Also, the Potency entry in experiment [8] and in [9] was “inactive” in each case. For the same compound, in experiment [2], the max response was 8.11% (inactive).

With `NC(N)=Nc1nc(CSCC/C(N)=N/S(N)(=O)=O)cs1`, the Potency result in experiment [1], in experiment [3], in experiment [5], in [7], in experiment [8] and in experiment [9] was “inactive” throughout. Also, in experiment [2], the max response was -7.2% (inactive) and 0.8% (inactive). Besides, the Potency in experiment [4] was 4.36 µM (active) and inactive; in experiment [6], 3.89 µM (active) and inactive.

Regarding `Nc1ccc(O)cc1`, the Potency in [1] was 50.9 µM (active) and inactive; in experiment [2] it was 32.1 µM (active). Also, the max response in experiment [2] is 18.9% (inactive). The Potency entry in experiment [3], in [4], in [5], in [6], in experiment [7] and in experiment [8] was “inactive” throughout. Moreover, in experiment [9], the Potency entry was “inactive”.

As for `c1ccc2n[nH]nc2c1`, the Potency entry in [10], in [1], in experiment [3], in experiment [4], in experiment [5] and in experiment [6] was “inactive” throughout. Further, the Potency entry in experiment [7], in [8] and in [9] was “inactive” in each case. Also, the max response in experiment [2] is 10.2% (inactive) and 5.87% (inactive).

Consider `CC(C)(c1ccccc1)c1ccc(Nc2ccc(C(C)(C)c3ccccc3)cc2)cc1`, for which the Potency result in [10], in experiment [3], in [4], in [5], in [6] and in [7] was “inactive” throughout. The Potency result in experiment [8] and in experiment [9] was “inactive” each time. In [2], the max response was -27.1% (inactive) and -13.6% (inactive).

On to `OCC(CO)N[C@H]1C[C@](O)(CO)[C@@H](O)[C@H](O)[C@H]1O`, for which the Potency entry in [1], in experiment [3], in experiment [4], in experiment [5], in [6] and in experiment [7] was “inactive” each time. Further, the Potency entry in [8] and in experiment [9] was “inactive” each time. The max response in experiment [2] was 11.4% (inactive).

`BrC1CCC(Br)C(Br)CCC(Br)C(Br)CCC1Br` (stereo not given): the Potency result in experiment [10], in experiment [3], in experiment [4], in experiment [6], in [7] and in experiment [8] was “inactive” each time. Besides, the Potency result in [9] is “inactive”. The max response in experiment [2] is -14.3% (inactive).

Regarding `NC(=Nc1ccccc1)Nc1ccccc1`, the Potency result in [10], in experiment [1], in experiment [3], in experiment [4], in experiment [5] and in [6] was “inactive” each time. Moreover, the Potency result in [7] and in experiment [9] was “inactive” each time.

On to `CC(=O)OCCOCCOCCOC(C)=O`, for which the Potency result in experiment [10], in [1], in experiment [3], in [4], in experiment [5] and in experiment [6] was “inactive” in each case. Also, the Potency result in experiment [7], in experiment [8] and in experiment [9] was “inactive” throughout. The max response in experiment [2] was 7.9% (inactive) and 19.2% (inactive).

On to `O=C(O[C@@H]1Cc2c(O)cc(O)cc2O[C@@H]1c1cc(O)c(O)c(O)c1)c1cc(O)c(O)c(O)c1`, for which the values for the Potency in experiment [10] and in [2] were 11.9 µM (active) and 7.48 µM (active), respectively. For the same compound, the Potency entry in [1], in experiment [3], in [4], in [6], in experiment [7] and in experiment [8] was “inactive” each time. Further, in [9], the Potency entry is “inactive”.

Turning to `O=C(Nc1ccccc1SSc1ccccc1NC(=O)c1ccccc1)c1ccccc1`, the Potency entry in experiment [1], in experiment [3], in experiment [4] and in experiment [8] was “inactive” in each case. Moreover, the Potency result was “inactive and 49 µM (active)” in experiment [5]; “inactive and 54.9 µM (active)” in [6]; 49 µM (active) in [7].

Take `CCCCCCCCCCCC[N+](C)(C)C`: the Potency entry in [1], in [3] and in [8] was “inactive” each time. Also, the Potency in [2] was 4.35 µM (active) and 9.77 µM (active); in experiment [4] it was 43.6 µM (active); in [5] it was 48.9 µM (active) and 49 µM (active); in [6] it was 54.8 µM (active) and 54.9 µM (active) and 49 µM (active); in experiment [7] it was 43.5 µM (active) and 43.6 µM (active) and 38.9 µM (active); in experiment [9], 54.8 µM (active) and 17.4 µM (active) and 30.9 µM (active).

In the case of `CC(C)(C)c1ccccc1`, the Potency result in experiment [1], in [3], in [4], in [5], in [6] and in experiment [7] was “inactive” each time. Also, the Potency result in [8] and in [9] was “inactive” in each case. Moreover, the max response in [2] is 0.372% (inactive).

Turning to `CCCNC(C)C(=O)Nc1ccccc1C` (stereo not given), the Potency result in [1], in experiment [3], in experiment [4], in [5], in experiment [6] and in experiment [7] was “inactive” each time. For the same compound, the Potency entry in [8] and in experiment [9] was “inactive” in each case. For the same compound, the max response in [2] was -3.34% (inactive).

Turning to `CC(C)(C)c1cc(C(C)(C)C)c(O)c(C(C)(C)C)c1`, the Potency result in [1], in experiment [5] and in experiment [8] was “inactive” in each case. The max response in experiment [2] is -7.81% (inactive). Besides, the Potency in experiment [3] was 54.9 µM (active) and 38.9 µM (active); in experiment [6], 54.9 µM (active); in [7], 49 µM (active); in experiment [9], 54.9 µM (active) and 34.7 µM (active).

Consider `Cc1ccnc2c1NC(=O)c1cccnc1N2C1CC1`, for which the Potency entry in experiment [1], in experiment [3], in experiment [4], in experiment [5], in experiment [6] and in [7] was “inactive” in each case. Also, the Potency entry in experiment [8] and in [9] was “inactive” in each case. Besides, the max response in experiment [2] was -13.4% (inactive) and -3.25% (inactive).

In the case of `c1cnc2cc3c(cc2n1)C1CNCC3C1`, the Potency entry in [1], in [3], in [4], in experiment [5], in experiment [6] and in experiment [7] was “inactive” throughout. The Potency result in experiment [8] and in experiment [9] was “inactive” in each case. Moreover, the max response in [2] was 11% (inactive).

`CN(C)c1ccc2nc3ccc(=[N+](C)C)cc-3sc2c1`: the Potency is 9.39 µM (active) and 19.5 µM (active) and 19 µM (active) in experiment [1]; 1.67 µM (active) and 1.55 µM (active) and 2.68 µM (active) in experiment [2]; 21 µM (active) and 12.3 µM (active) and 19 µM (active) in [5]. Moreover, the Potency entry in experiment [3], in [4], in [6], in experiment [7], in experiment [8] and in [9] was “inactive” in each case.

The values are drawn from PubChem BioAssay (Tox21).
